DRD3 agonist = agonists of human D3 dopamine receptor; P35462; D3R DiscoveRx beta-arrestin cells, luminescence, 90 min; max activation, %; 410,000 tested, 0.58% active; in the data active = max activation above about 30%; also: 0% is about no effect
Target sequence (P35462 whole entry, looked up): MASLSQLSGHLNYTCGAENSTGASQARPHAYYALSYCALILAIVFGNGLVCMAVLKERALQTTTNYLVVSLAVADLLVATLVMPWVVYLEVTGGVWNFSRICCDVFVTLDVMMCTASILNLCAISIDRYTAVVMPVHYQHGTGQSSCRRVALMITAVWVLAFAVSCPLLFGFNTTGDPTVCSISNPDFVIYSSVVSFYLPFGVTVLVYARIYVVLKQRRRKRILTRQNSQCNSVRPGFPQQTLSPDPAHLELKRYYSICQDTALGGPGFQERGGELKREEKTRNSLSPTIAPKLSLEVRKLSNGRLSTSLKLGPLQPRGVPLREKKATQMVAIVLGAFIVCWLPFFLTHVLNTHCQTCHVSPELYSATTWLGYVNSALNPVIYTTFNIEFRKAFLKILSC
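Cells at 1500/well, incubated overnight, then treated with pinned compounds (dopamine as control) for 90 min at 37 degrees C. DiscoveRx reagent added for 30 - 60 minutes at room temperature; luminescence read.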
ATXN2 expr inh = inhibitors of ATXN2 expression | HEK-293 ATXN2-luciferase reporter, luminescence, 24 h | Potency, µM (titrated, usually from 57 µM), for inactives: at the top dose activity change, negative = inhibition, actives largely listed as inhibitors | 360,000 tested, 0.72% active | AID 1745845; also: potency is read from the fitted curve at half-maximal effect; % is scaled to controls: 0 for no effect and ±100 for the full control effect; nearly all actives have a fitted effect of over 55% in size
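qHTS (up to 57 uM final) was run with 24 h compound exposure of reporter cells at 37 °C. Each well was multiplexed: SteadyGlo luminescence measured ATXN2-luciferase expression after a fluorogenic Gly-Phe-AFC viability readout (25 uM final).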
IL1B secr inh = inhibitors of inflammasome signaling (IL-1 beta secretion) | THP-1 LPS/ATP IL-1B secretion, AlphaLISA, 16 h; hits give low values | activity change, % at 57.5 µM | 360,000 tested, 4.7% active | AID 743279; in the data active = activity change below about -50%; inconclusive = mostly about -30% to -49%; also: % is scaled to controls: 0 for no effect and ±100 for the full control effect
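THP-1 cells pretreated 1 hr with compounds (up to 57.5 uM final), then stimulated with LPS (250 ng/mL final) plus ATP (1.25 mM final); secreted IL-1B measured by AlphaLISA after 16 hr, decreased signal indicating inhibition.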
ATXN viability = cell viability loss in ATXN counter-screen | S2 cells (HEK-293 line with an ATXN2-luciferase reporter) viability, CellTiter-Fluor protease fluorescence, 24 h | Potency, µM (highest dose often 56.7 µM), hits mostly cytotoxic | 400,000 tested, 0.49% active; also: potency is read from the fitted curve at half-maximal effect; nearly all actives have a fitted effect of over 40% in size
a7 integrin act = activators of alpha7 integrin expression for muscular dystrophy; alpha7betagal myoblasts, beta-gal FDG fluorescence, 48 h; 350,000 tested, 0.064% active; Potency, µM (series often up to 38.3 µM), without a hit: top-dose activation, usual class: activators;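 also: potency is read from the fitted curve at half-maximal effect; 100% = response of the positive control SU9516; nearly all actives have a fitted effect of over 60% in size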
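Alpha7betagal+/- myoblasts (passage 13) were plated 16-24 hr, then exposed to compounds (1:260 dilution of DMSO stock) for 48 hours at 37C. After MPER lysis, β-galactosidase reporter activity was read as FDG fluorescence (ex 480/em 540) after 30 minutes.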
D3 antag = antagonists of human D3 dopamine receptor; max response, negative = inhibition, %; P35462; 360,000 tested, 2.5% active; D3R cells, DiscoveRx beta-arrestin luminescence, antagonist mode; hits give low values; in the data active = max response below about -50%; inconclusive = no clear call, values can overlap the other calls; also: % is scaled to controls: 0 for no effect and ±100 for the full control effect
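Cells expressing the human receptor were seeded at 1500 cells/well, incubated overnight at 37 degrees C in 5% CO2, then exposed to library compounds with dopamine controls for 90 minutes at 37 degrees C before luminescent detection.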
* hit, by the source's call; i = inactive; u = inconclusive; x = no result shown; [ ] = remark or other dose. Only some compounds are listed: those with a hit (about 7% of all), similar ones and a draw of the others. Unless noted, calls follow the shape of the dose curve; as a rule, active = well fitted curve in the direction sought with a large enough effect; inconclusive = small, poorly fitted or top-dose-only effect, or another doubt; inactive = no such curve, though single readings can be large; an effect the other way counts as inactive or inconclusive.

SMILES	DRD3 agonist	ATXN2 expr inh	IL1B secr inh	ATXN viability	a7 integrin act	D3 antag
O=C(NCCN1CCc2ccccc2C1)C1CCN(S(=O)(=O)N2CCCCC2)CC1	-29	-12%	6	i	3%	-66*
COc1ccc(C(=O)NCC(c2cccnc2)N2CCN(c3ccc(F)cc3)CC2)cc1 (stereo not drawn)	-3	-28%	x	u	x	x
Cc1cc(O)ccc1NC(=O)Cc1cccc2ccccc12	-12	-20%	12	i	-11%	4
O=C(c1ccc(Cl)cc1)C(Cn1cncn1)C(Sc1ccccc1)c1ccccc1 (stereo not drawn)	-1	u	-61*	u	-53%	2
COc1ccc(O)c(/C=N/NC(=O)c2ccc(OCc3cccc(Br)c3)cc2)c1	17	3.2µM*	92	u	-10%	34
CCC(C)(C)NC(=O)C(c1ccc(OC)cc1)N(C(=O)CCC(=O)Nc1cc(C)on1)C(C)(C)C (stereo not drawn)	-32	-11%	21	i	0%	4
Cn1cccc1/C=C(/C#N)C(N)=S	-18	-29%	6	i	-10%	-63*
COc1ccc(OC)c(N2Cc3cc(C)c(C)cc3C2)c1	3	22%	-1	u	-34%	-7
COC(=O)c1scc(C)c1NC(=O)C(Cl)c1ccccc1 (stereo not drawn)	-7	x	20	i	-14%	-4
CCCOc1cccc(C2c3c(oc4ccc(F)cc4c3=O)C(=O)N2Cc2ccc3c(c2)OCO3)c1 (stereo not drawn)	3	-6%	x	i	x	x
COc1ccc(OC)c(-c2nnc3n2N=C(c2ccc(OC)c(OC4CCOC4)c2)CS3)c1 (stereo not drawn)	x	-12%	x	u	x	x
CC(=O)Nc1ccc(C2=NNC(=Nc3cccc(S(=O)(=O)N(C)C)c3)SC2)cc1	-3	x	-79*	u	-66%	1
O=c1c2ccccc2nc2n1CCS2	-19	-4%	1	i	3%	-11
COC(=O)c1ccccc1NC(=O)/C=C/c1cc(OC)c(OC)c(OC)c1	4	-4%	-85*	i	9%	41
CC(=O)c1sc(C(C)(C)C)cc1NC(=O)/C=C/C(=O)O	3	u	-96*	i	-56%	20
C(=N\Nc1nc2ccccc2[nH]1)/c1ccccc1	-8	31%	-95*	i	36%	-2
CCOC(=O)c1c(CN2CCN(C)CC2)n(-c2ccccc2)c2cc(Br)c(O)cc12	-18	u	-12	i	-14%	-64*
CCCNC(=O)COc1coc(CN2CCN(c3ccccc3F)CC2)cc1=O	1	40%	0	i	4%	25
CCCC(=O)Nc1sc(C)c(C)c1C(=O)Nc1cccc(C)c1	4	-14%	-59*	i	21%	14
O=C(O)c1ccccc1-c1c2cc(I)c(=O)c(I)c-2oc2c(I)c(O)c(I)cc12	-29	-24%	-10	4.5µM*	x	-62*
CCOC(=O)c1ccc(S(=O)(=O)N2CCN(CC(=O)NC(=O)NC(C)(C)C)CC2)cc1	3	7%	-4	i	11%	-71*
Cc1ccc(-c2cc(C(F)(F)F)n3nc(C(=O)N4CCN5CCCC5C4)cc3n2)cc1 (stereo not drawn)	-2	-32%	-62*	i	-32%	0
CCN(C(=O)c1ccc(C)c(Br)c1)c1ccccc1	-8	0%	-12	i	17%	-19
OC(COCc1cccs1)CN1CCN(c2ccccn2)CC1 (stereo not drawn)	57*	-6%	-6	i	5%	-25
Clc1ccc(OCCOCCN2CCCCC2)c(Br)c1	-2	x	0	x	4%	46
SMILES	DRD3 agonist	ATXN2 expr inh	IL1B secr inh	ATXN viability	a7 integrin act	D3 antag
CCCn1c2ccccc2c2cnn(CC(=O)NCCN(C)C)c(=O)c21	-6	-4%	-6	i	-12%	-7
CCc1ccccc1NC(=S)NC1CC2CCC(C1)N2Cc1ccco1 (stereo not drawn)	-27	-6%	u	i	-40%	-53*
O=C(COC(=O)C1CCC1)Nc1cccc(Cl)c1	2	-28%	16	i	-8%	-16
COc1ccccc1CN(Cc1cc2cc(C)ccc2[nH]c1=O)Cc1nnnn1Cc1ccco1	-10	-35%	-62*	i	-17%	-8
CC(Oc1ccc(Br)cc1)C(=O)Nc1cc(Cl)ccc1N1CCN(C)CC1 (stereo not drawn)	-9	u	-86*	u	-71%	-1
O=C(COC(=O)c1cc([N+](=O)[O-])ccc1NCCO)NCc1cccs1	21	10%	18	i	-4%	14
Cc1ccc(CNC(=O)c2cccc(NC(=O)N3CCSc4ncccc43)c2)cc1	7	-5%	x	i	x	x
CC(=O)c1ccc(NC(=O)CCSCCC(=O)Nc2ccc(C(C)=O)cc2)cc1	-1	3%	35	i	1%	4
Cc1cc(C)n(-c2nc3ccccc3nc2NCCc2ccccc2)n1	4	7%	24	i	5%	3
OC1(c2ccccc2)CN(c2ccccc2)C2=[N+]1CCS2 (stereo not drawn)	-11	3%	-66*	i	16%	-5
Clc1ccc2c(NCc3ccccn3)ccnc2c1	-3	-29%	13	i	u	44
N=C(N)SCP(=O)(c1ccccc1)c1ccccc1	-15	-27%	-85*	i	-29%	0
COC(=O)c1sc(NC(=O)c2cc(-c3ccccc3)nc3ccccc23)c(C#N)c1C	14	u	7	u	-29%	4
COc1c(Cl)cc(Cl)cc1/C=C/C(=O)c1ccc(NC(=O)c2cccs2)cc1	-5	13µM*	-104*	16µM*	-45%	-3
COc1cccc(CN2CCN(CCCc3ccccc3)C(CCO)C2)c1OC (stereo not drawn)	-21	-13%	-8	i	-6%	-20
CN(C)c1ccc(NC(=O)Nc2ccc3c(c2)c(=O)n(C)n3-c2ccccc2)cc1	-5	-7%	-24	u	x	0
CC(C)c1ccc(NC(=O)C2Cc3c(-c4ccc5c(c4)OCO5)ccnc3O2)cc1 (stereo not drawn)	3	7%	-58*	u	x	7
Cc1cccc(NS(=O)(=O)c2cccc(C(=O)NCC(C)(C)N3CCOCC3)c2)c1	7	-11%	-11	i	11%	-81*
O=C(Nc1cccc(Br)c1)c1cc(S(=O)(=O)N2CCOCC2)cs1	-10	-14%	i	i	6%	-6
CC(C)(C)NC(=O)NC(=O)COC(=O)CNC(=O)c1cc(Cl)cc([N+](=O)[O-])c1	-2	-25%	19	i	-29%	5
Cc1ccc(S(=O)(=O)/N=C2\C=C(Nc3cccc(C(=O)O)c3)C(=O)c3ccccc32)cc1	-24	u	-93*	u	-16%	u
CC(=O)C1=C(C)NC(SCC(=O)Nc2nc3ccccc3s2)=C(C#N)C1c1ccc(Cl)cc1 (stereo not drawn)	4	0%	-3	x	23%	35
COc1ccc(C)cc1NS(=O)(=O)c1cccc2nonc12	2	3%	-2	i	-5%	-52*
Cc1cccc2sc(N(CCCN(C)C)C(=O)COc3ccccc3)nc12	-10	x	x	x	x	x
